TrxR1 substrate = rat thioredoxin reductase 1 substrate activity; O89049; AID 588456; Potency, µM (series often up to 114 µM), for inactives: at the top dose activity change, negative = substrate turnover; actives 0.01% (n = 390,000); purified TrxR1 substrate turnover, NADPH consumption readout; further: potency means the concentration at half of the fitted maximal effect; nearly all actives have a fitted effect of over 50% in size
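Rat TrxR1, dispensed at 90 nM, was prereduced with 400 uM NADPH (final) for 5 min at ~22 deg C, then incubated with compound 15 min before 400 uM selenite. A first-read NADPH fluorescence drop versus no-compound background flagged substrates.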
RORgamma inh = blocks mouse ROR gamma transcriptional activity | P51450 | Drosophila S2 Gal4-RORgamma UAS-luciferase reporter, 20 h | Potency, µM (series often up to 53.6 µM), for inactives: at the highest dose activity change, negative = inhibition, usual class: inhibitors | actives 5.4% (n = 310,000) | AID 2551; further: potency means the concentration at half of the fitted maximal effect; nearly all actives have a fitted effect of over 60% in size
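Luciferase reporter read in Schneider cells carrying Gal4-RORγ (mouse) and UAS-Photinus luciferase; cells given compound 1 h before 700 uM copper sulfate induction, then incubated 20 h at ambient temperature.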
GALK inhibitor = inhibitors of human galactokinase. Purified GALK, Kinase-Glo residual ATP luminescence. Potency, µM (titrated, usually from 57.5 µM), for the others: top-dose activity change, negative = inhibition, most hits filed as inhibitors. actives 0.007% (n = 270,000). P51570; further: potency means the concentration at half of the fitted maximal effect
Target sequence (P51570 whole entry, looked up): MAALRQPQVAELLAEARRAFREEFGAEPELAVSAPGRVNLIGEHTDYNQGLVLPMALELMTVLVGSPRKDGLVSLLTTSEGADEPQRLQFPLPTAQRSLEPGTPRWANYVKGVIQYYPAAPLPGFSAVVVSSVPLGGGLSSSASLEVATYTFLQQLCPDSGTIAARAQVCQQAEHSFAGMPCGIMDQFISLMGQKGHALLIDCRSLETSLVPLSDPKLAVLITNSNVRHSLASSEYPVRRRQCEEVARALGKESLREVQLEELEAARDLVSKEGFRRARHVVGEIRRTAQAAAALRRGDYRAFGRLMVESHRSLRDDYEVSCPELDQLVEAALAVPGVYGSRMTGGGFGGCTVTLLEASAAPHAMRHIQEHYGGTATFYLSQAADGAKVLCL
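Galactose (100 uM) and ATP (35 uM) were turned over by 5 nM GALK for 1 h at RT. Kinase-Glo Plus then converted the remaining ATP into a luminescent signal.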
rTrxR1 inhibitor = inhibitors of rat thioredoxin reductase 1; recombinant rTrxR1, NADPH fluorescence consumption, selenite substrate; Potency, µM (highest dose often 114 µM), without a hit: at the highest dose activity change, negative = inhibition, usual class: inhibitors; actives 1% (n = 390,000); AID 588453; further: potency means the concentration at half of the fitted maximal effect; nearly all actives have a fitted effect of over 65% in size
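Rat TrxR1 (90 nM in the dispensed reagent) was pre-reduced with 400 uM NADPH for 5 min at room temperature, then incubated with compound for 15 min. After 400 uM selenite was added, NADPH fluorescence (Ex 340/Em 450 nm) was followed for 8 min.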
FBPA coupling cs = counter-screen for Giardia aldolase inhibitors: coupling enzyme system | coupling enzyme system counterscreen, AmpLite Red fluorescence | activity change, negative = inhibition, % at 58.2 µM, hits read low | actives 0.67% (n = 290,000); in the data active means activity change below about -30%
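Final compound at 57.5 uM, incubated 10 min at RT with coupling enzyme reagent (glyceraldehyde-3-phosphate), then 20 min with substrate and AmpLite Red detection. Fluorescence read at 525/598 nm; tests interference with the coupling assay, not aldolase inhibition.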
Gal4-VP16 FLuc = counter-screen for ROR gamma inhibitors: Gal4-VP16 reporter; Drosophila S2 Gal4-VP16 UAS-luciferase, luminescence, 20 h; Potency, µM (series often up to 53.6 µM), without a hit: at the top dose activity, negative = inhibition, actives largely listed as inhibitors; actives 3.5% (n = 310,000); AID 2546;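 further: Gal4-VP16 expression switched on by copper sulfate through the metallothionein promoter; potency means the concentration at half of the fitted maximal effect; nearly all actives have a fitted effect of over 50% in size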
Active calls of the source: *; i = inactive; ? = inconclusive; / = no result shown; [ ] = dose if it differs, or a comment. Most compounds without a hit are left out; they make up all but 5.9% or so of the library. Unless noted, the call rests on the fitted dose curve; in most records, active means well fitted curve in the direction sought with a large enough effect; inconclusive means small, poorly fitted or top-dose-only effect, or another doubt; inactive means no such curve, though single readings can be large; an effect the other way counts as inactive or inconclusive. On the % scale 0 is the no-effect control and ±100 the full control effect.

SMILES	TrxR1 substrate	RORgamma inh	GALK inhibitor	rTrxR1 inhibitor	FBPA coupling cs	Gal4-VP16 FLuc
C/C(=N\NC(=O)c1ccc([N+](=O)[O-])c(C)c1)c1ccccc1Cl	9%	7.9µM*	/	20%	0	?
S=C1NCN(Cc2ccccc2)CN1C1CCCCC1	13%[57.1 µM]	0.79µM*	-2%	31%[57.1 µM]	4	4µM*
C=CCn1c(NS(=O)(=O)c2ccccc2)c(S(=O)(=O)c2ccc(C)cc2)c2nc3ccccc3nc21	925%	16µM*	0%	-102%	-59*	25µM*
COc1ccccc1NC(=S)NCc1ccc(F)cc1	8%[57.1 µM]	32µM*	-2%	16%[57.1 µM]	-2	?
Cc1cccc(CS(=O)(=O)c2ncc(Cl)c(C(=O)Nc3c(C)cccc3C)n2)c1	10%	?	-3%	?	/	8.9µM*
CCOC(=O)c1ccc(NC(=S)Nc2ccc(C)cc2)cc1	6%	13µM*	-1%	-9%[57.1 µM]	0	?
Cc1c(CC(=O)NCC(=O)N[C@H](Cc2ccccc2)C(=O)O)c(=O)oc2cc(O)ccc12	i	10%	/	79µM*	-2	2%
Clc1ccc2nc(CSc3nnc4ccccn34)cn2c1	5%[57.1 µM]	?	-3%	-4%[57.1 µM]	4	?
O=C(/C=C(\O)c1ccccc1)C(=O)NNC(=O)c1ccccc1	1%	?	1%	-5%	0	?
CCN(CC)C(=O)c1sc(NC(=O)Cc2ccc(OC)cc2)c(C#N)c1C	-6%	23%	0%	-8%	0	2%
CN(C)CC1CC/C(=C\c2ccc(O)cc2)C1=O (stereo not given)	-5%	/	/	0.71µM*	/	/
CCN1CCN(c2c(/C=C3\SC(=S)N(Cc4ccco4)C3=O)c(C)c(C#N)c(=O)n2C)CC1	-3%	7.1µM*	/	-12%	-12	?
N#CC1=C(N)SC2(CCCCC2)SC1c1ccccc1 (stereo not given)	12%[57.1 µM]	6.3µM*	-3%	-12%[57.1 µM]	0	?
COC(=O)C1=C(O)/C(=C\c2ccc(CNS(=O)(=O)c3ccccc3)o2)N=C1C	-8%	4%	1%	?	-9	3%
CCN(CC)S(=O)(=O)c1ccc(C(=O)Nc2nnc(COC)o2)cc1	-3%	3.5µM*	1%	-2%	4	16µM*
CC1CCC/C(=C\Nc2ccc(C(=O)O)cc2)C1=O (stereo not given)	-12%	?	-1%	-15%	1	?
O=S(=O)(C/C(=C/CO)S(=O)(=O)c1ccccc1)c1ccccc1	10%	4µM*	0%	2.2µM*	0	4.5µM*
CCCCC(=O)Nc1ccccc1C(=O)OCC(=O)c1ccc2c(c1)OCCO2	-3%	?	-2%	5%	1	?
Cc1cc(C)cc(NC(=O)Cn2c3ncccc3c(=O)n2-c2ccc(C)c(C)c2)c1	26%[57.1 µM]	/	/	47%[57.1 µM]	/	/
O=C(c1ccco1)c1coc2c1cc(O)c1ccccc12	-4%	-14%	-1%	-9%	-31*	0%
Cc1cccc(NC(=O)Cn2c(O)c(N=NC(N)=S)c3ccccc32)c1	0%	?	-1%	17%	8	?
Nc1nsc2ccccc12	38%	14µM*	2%	4%	2	?
COc1cccc(CNC(=O)c2c3c(nc4ccccc24)C(=O)N(C2CCCCC2)C3)c1	-2%[57.1 µM]	/	/	10%[57.1 µM]	/	/
Cc1cccc(/C=N/n2c(-c3ccncc3)n[nH]c2=S)c1	-14%	11µM*	2%	-34%	7	?
Cc1cc(C(F)(F)F)c2c(N)c(C(=O)Nc3cc(C)on3)sc2n1	-7%	7.1µM*	3%	-10%	4	4µM*
SMILES	TrxR1 substrate	RORgamma inh	GALK inhibitor	rTrxR1 inhibitor	FBPA coupling cs	Gal4-VP16 FLuc
C/C(=N\NC(=O)c1cccs1)C(C)(C)C	-3%	13µM*	1%	-5%	-1	?
Cc1ccccc1/C=C1\CCCc2ccccc2C1=O	1%[57.1 µM]	-5%	4%	11%[57.1 µM]	3	5%
O=C(CSc1nc(-c2cccc(F)c2)[nH]c1-c1ccccc1)Nc1ccc2c(c1)OCCO2	9%	/	/	3%	/	/
CC(C)(C)NNC(=S)Nc1cccc(F)c1	-6%[57.1 µM]	0.63µM*	-1%	2%[57.1 µM]	5	3.5µM*
CN1CCN(c2ccccc2NC(=O)c2ccc(N3CCCC3)c([N+](=O)[O-])c2)CC1	11%[57.1 µM]	9%	8%	16%[57.1 µM]	2	3%
O=C(CCCCC(=O)NN=Cc1ccccc1O)NN=Cc1ccccc1O	0%	/	/	15%	/	/
O=C(Nc1nc2ccccc2[nH]1)c1ccc(Cl)cc1	1%	13µM*	0%	-5%	-3	2.8µM*
O=C(CCl)N1c2ccccc2OCC1c1ccccc1 (stereo not given)	5%	22%	-4%	2.2µM*	4	-12%
CCc1ccc(C(C(=O)NC(C)(C)CC)N(Cc2ccco2)C(=O)Cn2nnc3ccccc32)cc1 (stereo not given)	-4%	-5%	0%	-10%	-1	-18%
CC(C)(C)c1nnc(NC(=O)C2CCN(C(=O)c3ccco3)CC2)s1	3%[0.0914 µM]	5%	-1%	8%	0	10%
Cc1cc(=O)oc2cc(OCC(=O)NCC3CCC(C(=O)O)CC3)ccc12 (stereo not given)	36%	-11%	/	-10%	-1	-4%
CCOC(=O)C(CN1CCCC1)c1ccccc1 (stereo not given)	-1%	/	/	10%	/	/
O=C(CCn1c(=O)sc2ccccc21)NCc1ccc2c(c1)OCO2	-4%	30%	-2%	-8%	0	-7%
O=c1c(C(c2ccc(Br)cc2)c2c(O)nc3n(c2=O)CCCS3)c(O)nc2n1CCCS2	?	-12%	-4%	7.1µM*	5	14%
CCOC(=O)[C@@H]1[C@H]2COc3ccccc3[C@@H]2N2C(=O)N(c3ccc(C)cc3)C(=O)[C@@]12C	1%	/	/	12%	/	/
CCCCOc1ccc(C(=O)NCC(=O)NCC(=O)OCC)cc1	-4%	24%	-2%	-1%	-1	26%
NC(=O)CN(Cc1ccccc1)S(=O)(=O)c1ccc2c(c1)OCCO2	-1%	-23%	6%	2%	0	0%
COCCN1C=C2C(=O)C(C)(OC(=O)CCC(=O)OC)C(=O)C(Br)=C2C=C1c1ccc(OC)cc1 (stereo not given)	?	/	/	-7%	-30*	/

High-throughput results: PubChem, National Center for Advancing Translational Sciences (NCATS)
